Experimental data: PubChem BioAssay
Activity calls are given as the source filed them. The rule behind the calls is not given here.

tested on: Aerobactin synthetase IucA (Klebsiella pneumoniae hvKP1); assay: Biochemical IucA enzyme inhibition primary screen of the Spectrum library (AID 1346200); conditions: malachite green pyrophosphate, A620, at 8 µM, active compounds read low;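 note: 100% = wells without compound and 0% = wells lacking enzyme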

| SMILES | activity remaining |
| --- | --- |
| CCOC(=O)[C@H](CCc1ccccc1)N[C@H](C)C(=O)N1C2CCCCC2C[C@H]1C(=O)O (stereo not given in full) | 119% (inactive) |
| COC(=O)[C@]1(C)CCC[C@]2(C)c3ccc(C(C)C)cc3C(=O)CC12 (stereo not given in full) | 89.3% (inactive) |
| CCCCC(=O)O[C@]1(C(=O)CO)[C@@H](C)CC2C3CCC4=CC(=O)C=C[C@]4(C)[C@@]3(F)C(O)C[C@@]21C (stereo not given in full) | 121% (inactive) |
| O=C1c2c(O)cccc2Cc2cccc(O)c21 | 92.3% (inactive) |
| CC(=O)Nc1ccc(S(=O)(=O)c2ccc(NC(C)=O)cc2)cc1 | 110% (inactive) |
| CCC(=O)OCC(=O)C1(OC(=O)CC)C(C)CC2C3CCC4=CC(=O)C=CC4(C)C3(Cl)C(O)CC21C (stereo not given) | 119% (inactive) |
| COc1ccc(-c2cc(=O)c3c(O)cc(O[C@@H]4O[C@H](CO[C@H]5O[C@H](C)[C@@H](O)[C@H](O)[C@@H]5O)[C@@H](O)[C@H](O)[C@H]4O)cc3o2)cc1O | 90.7% (inactive) |
| CC1(C)C(=O)C=C[C@@]2(C)C1CC(=O)[C@]1(C)C2CC[C@@]2(C)[C@H](c3ccoc3)OC(=O)[C@H]3O[C@]321 (stereo not given in full) | 116% (inactive) |
| CCCCCCCCCCCC1=C(O)C(=O)C=C(O)C1=O | 102% (inactive) |
| COc1cc(-c2coc3cc(OCc4ccccc4)c(OC)c(O)c3c2=O)cc(O)c1OC | 122% (inactive) |
| CN1C2CC[C@@H]1CC(OC(=O)[C@H](CO)c1ccccc1)C2 (stereo not given in full) | 102% (inactive) |
| CC(=O)O[C@@H]1CC[C@@]2(C)C(C[C@@H](OC(C)=O)[C@@]3(C)C4=CC(=O)O[C@@H](c5ccoc5)[C@]4(C)CCC23)C1(C)C (stereo not given in full) | 121% (inactive) |
| CC(=O)O[C@@H]1CC2C(C)(C)[C@H](O)C=C[C@]2(C)C2CC[C@@]3(C)[C@H](c4ccoc4)OC(=O)C4OC43[C@@]21C (stereo not given in full) | 107% (inactive) |
| CC(=O)OCC(=O)[C@@]12OC(C)(C)O[C@@H]1CC1C3C[C@H](F)C4=CC(=O)C=C[C@]4(C)[C@@]3(F)[C@@H](O)C[C@@]12C (stereo not given in full) | 100% (inactive) |
| CC(C)=CCCC1(C)C=Cc2c(O)c3c(c(CC=C(C)C)c2O1)OC12C(=CC4CC1C(C)(C)OC2(C/C=C(\C)C(N)=O)C4=O)C3=O (stereo not given) | 99.6% (inactive) |
| Cc1c(C)c2c(c(C)c1O)CCC(C)(CCCC(C)CCCC(C)CCCC(C)C)O2 (stereo not given) | 105% (inactive) |
| Cc1ccc(-c2cc(C(F)(F)F)nn2-c2ccc(S(N)(=O)=O)cc2)cc1 | 95% (inactive) |
| CCOC(=O)c1c(C)cc(O)c(C=O)c1O | 97.7% (inactive) |
| O=C(O)c1ccccc1C(=O)Nc1ccc(S(=O)(=O)Nc2nccs2)cc1 | 98.2% (inactive) |
| Cc1cc(C(C)(C)C)c(O)c(C(C)(C)C)c1 | 110% (inactive) |

| SMILES | activity remaining |
| --- | --- |
| Cc1cccc2c3c(ccc12)C1=C(C(=O)C3=O)C(C)CO1 (stereo not given) | 114% (inactive) |
| Cc1cc(O)c(C=O)c(O)c1C(=O)O | 124% (inactive) |
| C/C=C1\[C@H]2C=C(C)C[C@]1(N)c1ccc(=O)[nH]c1C2 | 122% (inactive) |
| C=CCCCCCCCCCCCC(O)CC(O)COC(C)=O (stereo not given) | 116% (inactive) |
| O=C(O)CN(CC(=O)O)Cc1cc2c(-c3ccccc3C(=O)O)c3cc(CN(CC(=O)O)CC(=O)O)c(=O)cc-3oc2cc1O | 113% (inactive) |
| S=P(N1CC1)(N1CC1)N1CC1 | 89.8% (inactive) |
| Nc1nc(/C(=C/CC(=O)O)C(=O)N[C@@H]2C(=O)N3C(C(=O)O)=CCS[C@H]23)cs1 | 117% (inactive) |
| CCN(CC)CCOC(=O)C(c1ccccc1)C1CCCCC1 (stereo not given) | 111% (inactive) |
| CC(=O)N[C@@H](Cc1c[nH]c2ccccc12)C(=O)O | 110% (inactive) |
| CC1=C2[C@](C)(C=CC1=O)C[C@H](O)[C@H]1[C@H](C)C(=O)O[C@]21C | 107% (inactive) |
| CC1(C)C(=O)[C@@H]2C[C@@]3(O)C4=CC(=O)O[C@@H](c5ccoc5)[C@]4(C)CCC3C(C)(C2=O)[C@H]1CC(=O)O (stereo not given in full) | 98.2% (inactive) |
| O=c1cccc2ccc(O)c(O)c2c1O | 86.6% (inactive) |
| O=C(NCO)c1cccnc1 | 113% (inactive) |
| CO[C@@]1(NC(=O)Cc2cccs2)C(=O)N2C(C(=O)O)=C(COC(N)=O)CS[C@@H]21 | 108% (inactive) |
| CCCOc1ccc2nc(NC(=O)OC)[nH]c2c1 | 98.2% (inactive) |
| O=C(O)c1cc(O)c2c(c1)C(=O)c1cc(O)cc(O)c1C2=O | 99.8% (inactive) |
| COc1ccc(-c2oc3c(CC=C(C)C)c(O[C@@H]4O[C@H](CO)[C@@H](O)[C@H](O)[C@H]4O)cc(O)c3c(=O)c2O[C@@H]2O[C@@H](C)[C@H](O)[C@@H](O)[C@H]2O)cc1 | 121% (inactive) |
| CCCCOC(=O)c1ccc(N)cc1 | 85.9% (inactive) |
| CC[C@@]1(O)C(=O)OCc2c1cc1n(c2=O)Cc2cc3c(CN(C)C)c(O)ccc3nc2-1 | 121% (inactive) |
| COc1ccc(C2C(=O)c3ccccc3C2=O)cc1 | 119% (inactive) |
